The source of these data is PubChem BioAssay (Tox21).

Records with an inconclusive call do not appear. Entries that show only a call come without a potency. Calls of active or inactive are those of the source. Calls come from the whole dose curve; as a rule, active = well fitted curve in the direction sought with a large enough effect in the repeat runs; inconclusive = weak or mixed curves; inactive = no such curve, though single readings can be large; an effect the other way counts as inactive or inconclusive.
Note: nearly all actives have a fitted effect of over 50% in size.

The first test can be described thus: qHTS RealTime-Glo MT Cell Viability Assay in HEK293 cells - 32 hour (AID 1224868). Note: potency is the fitted concentration of half-maximal effect. The conditions noted are these: RealTime-Glo luminescence; series mostly up to 76.8 µM. Summed up:
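Cells + reagent dispensed (600 cells/well, HEK293) → 5 h at 37 C/5% CO2 → 23 nL compound in DMSO pinned → 40 h at 37 C → luminescence read at 0, 8, 16, 24, 32, 40 h.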
On the technique in general: In qHTS, concentration-response curves come from the screen itself.
`O=C(O)c1cccc(C(F)(F)F)c1`: the Potency entry is “inactive”.

As to `O=C(O)CCN(C1(C(=O)NO)CCCC1)S(=O)(=O)c1ccc(Oc2ccc(F)cc2)cc1`, the Potency entry is “inactive”.

Take `Cc1nc(-c2ccc(Cl)cc2)oc1COC(C)(C)C(=O)O`: the Potency result was “inactive”.

On to `O=C(O)c1cc(=O)c2ccccc2o1`, for which the Potency entry is “inactive”.

For `Cc1cccc(C(=O)O)c1O`, the Potency entry is “inactive”.

Take `C=CC(C)(CCC=C(C)C)OC=O` (stereo unspecified): the Potency entry is “inactive”.

As to `OC[C@@H](O)[C@@H](O)CO`, the Potency entry was “inactive”.

In the case of `CCC(COC(=O)CCS)(COC(=O)CCS)COC(=O)CCS`, the Potency entry is “inactive”.

For `Cc1cccc(C)c1NC(=O)c1ccc(N)cc1`, the Potency entry was “inactive”.

Consider `C1CCC(SSC2CCCCC2)CC1`, for which the Potency result is “inactive”.

For the compound `CC(=O)c1ccc(C(C)=O)cc1`, the Potency entry is “inactive”.

Consider `CC(C)(c1cc(Br)c(OCC(Br)CBr)c(Br)c1)c1cc(Br)c(OCC(Br)CBr)c(Br)c1` (stereo unspecified), for which the Potency entry is “inactive”.

Regarding `Clc1sc(Cl)c(Cl)c1Cl`, the Potency result was “inactive”.

As to `Cc1cc(-c2ccc(N=Nc3cc(S(=O)(=O)O)c4ccccc4c3N)c(C)c2)ccc1N=Nc1cc(S(=O)(=O)O)c2ccccc2c1N`, the Potency is 2.2 µM (active).

On to `CCCCCc1ccc(Cl)cc1`, for which the Potency is 15.5 µM (active).

`Cc1ccc(C)cc1`: the Potency entry was “inactive”.

For the compound `CCc1ccc(Br)cc1`, the Potency entry is “inactive”.

Turning to `Cc1cccc2cccnc12`, the Potency entry was “inactive”.

`Cc1c(F)c(N2CCNC(C)C2)cc2c1c(=O)c(C(=O)O)cn2C1CC1` (stereo unspecified): the Potency entry is “inactive”.

Regarding `O=C(/C=C/c1ccccc1)OC/C=C/c1ccccc1`, the Potency entry was “inactive”.

For the compound `Nc1nc(-c2ccccc2)cs1`, the Potency result is “inactive”.

Consider `CC(C)OC(=O)C(O)(CC(=O)O)CC(=O)O`, for which the Potency entry is “inactive”.

Take `CCCCCCCC`: the Potency entry is “inactive”.

Consider `CCOc1ccc2ccccc2c1C(=O)N[C@@H]1C(=O)N2[C@@H]1SC(C)(C)[C@@H]2C(=O)O`, for which the Potency entry is “inactive”.

On to `Cc1ccc(C(=O)O)cc1`, for which the Potency entry was “inactive”.

With `COc1cc(C)ccc1O`, the Potency result is “inactive”.

On to `OC[C@H]1O[C@H](O[C@H]2O[C@H](CO)[C@@H](O)[C@H](O)[C@H]2O)[C@H](O)[C@@H](O)[C@@H]1O`, for which the Potency entry is “inactive”.

`Cc1c(C)c2c(c(C)c1OC(=O)c1cccnc1)CC[C@@](C)(CCC[C@H](C)CCC[C@H](C)CCCC(C)C)O2`: the Potency entry was “inactive”.

Another test in a line: A CellTox Green Cytotoxicity Assay to monitor cytotoxicity in HEK293 cells - 0 hour (AID 1224869). As to conditions: CellTox Green fluorescence; series mostly up to 76.8 µM. Summed up:
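Homogeneous no-lysis format: HEK293 cell suspension mixed with CellTox Green reagent, seeded, incubated 5 h at 37 C/5% CO2, then dosed by pintool with compound in DMSO.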
In the case of `O=C(O)c1cccc(C(F)(F)F)c1`, the Potency result was “inactive”.

Consider `O=C(O)CCN(C1(C(=O)NO)CCCC1)S(=O)(=O)c1ccc(Oc2ccc(F)cc2)cc1`, for which the Potency entry is “inactive”.

Turning to `OCC(F)(F)F`, the Potency result was “inactive”.

Regarding `Cc1cccc(C(=O)O)c1O`, the Potency entry was “inactive”.

Take `C=CC(C)(CCC=C(C)C)OC=O` (stereo unspecified): the Potency result was “inactive”.

`OC[C@@H](O)[C@@H](O)CO`: the Potency result was “inactive”.

With `CCC(COC(=O)CCS)(COC(=O)CCS)COC(=O)CCS`, the Potency result is “inactive”.

For `Cc1cccc(C)c1NC(=O)c1ccc(N)cc1`, the Potency result is “inactive”.

For `Cc1c(N)cccc1C(F)(F)F`, the Potency result was “inactive”.

As for `CCCCCCOC(=O)C(C)CC` (stereo unspecified), the Potency entry is “inactive”.

Regarding `C1CCC(SSC2CCCCC2)CC1`, the Potency entry is “inactive”.

Consider `CC(C)Cn1cnc2c(N)nc3ccccc3c21`, for which the cytotoxicity is 4.66% [at 15.8 µM] (inactive).

For the compound `CC(=O)c1ccc(C(C)=O)cc1`, the Potency entry was “inactive”.

Regarding `CC(C)(c1cc(Br)c(OCC(Br)CBr)c(Br)c1)c1cc(Br)c(OCC(Br)CBr)c(Br)c1` (stereo unspecified), the Potency entry was “inactive”.

`Cc1ccc(C)cc1`: the Potency entry was “inactive”.

As to `Cc1ccc(-c2ccccc2)cc1`, the Potency entry was “inactive”.

For `COc1cc(/C=C/c2ccccc2)oc(=O)c1`, the Potency entry is “inactive”.

Take `Cc1ccc(C(C)C)cc2c(C)ccc1-2`: the Potency result was “inactive”.

With `S=c1nccc[nH]1`, the Potency result was “inactive”.

Turning to `CCC(=O)C(=O)CC`, the Potency entry is “inactive”.

`Cc1cccc2cccnc12`: the Potency result is “inactive”.

Regarding `O=C(/C=C/c1ccccc1)OC/C=C/c1ccccc1`, the Potency entry is “inactive”.

For `CC(C)OC(=O)C(O)(CC(=O)O)CC(=O)O`, the Potency entry was “inactive”.

Regarding `CCOc1ccc2ccccc2c1C(=O)N[C@@H]1C(=O)N2[C@@H]1SC(C)(C)[C@@H]2C(=O)O`, the Potency entry is “inactive”.

As to `Cc1ccc(C(=O)O)cc1`, the Potency entry was “inactive”.

Regarding `COc1cc(C)ccc1O`, the Potency entry is “inactive”.

Consider `OC[C@H]1O[C@H](O[C@H]2O[C@H](CO)[C@@H](O)[C@H](O)[C@H]2O)[C@H](O)[C@@H](O)[C@@H]1O`, for which the Potency entry is “inactive”.

On to `Cc1c(C)c2c(c(C)c1OC(=O)c1cccnc1)CC[C@@](C)(CCC[C@H](C)CCC[C@H](C)CCCC(C)C)O2`, for which the Potency result was “inactive”.

The next test can be described thus: qHTS RealTime-Glo MT Cell Viability Assay in HepG2 cells - 40 hour (AID 1224870). As to conditions: RealTime-Glo luminescence; series mostly up to 76.8 µM. The essentials: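 HepG2 cells (600/well) mixed with RealTime-Glo MT reagent, settled 5 h at 37 C/5% CO2 before compound addition. Nonlytic NanoLuc luminescence from viable-cell prosubstrate reduction read repeatedly during 40 h treatment at 37 C.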
Consider `O=C(O)c1cccc(C(F)(F)F)c1`, for which the Potency entry was “inactive”.

In the case of `O=C(O)CCN(C1(C(=O)NO)CCCC1)S(=O)(=O)c1ccc(Oc2ccc(F)cc2)cc1`, the Potency entry was “inactive”.

Take `O=C(O)c1cc(=O)c2ccccc2o1`: the Potency result was “inactive”.

Turning to `Cc1cccc(C(=O)O)c1O`, the Potency entry is “inactive”.

In the case of `C=CC(C)(CCC=C(C)C)OC=O` (stereo unspecified), the Potency result is “inactive”.

`Cc1cccc(C)c1NC(=O)c1ccc(N)cc1`: the Potency entry was “inactive”.

Turning to `Cc1c(N)cccc1C(F)(F)F`, the Potency result was “inactive”.

In the case of `CCCCCCOC(=O)C(C)CC` (stereo unspecified), the Potency entry was “inactive”.

For the compound `C1CCC(SSC2CCCCC2)CC1`, the Potency result is “inactive”.

Turning to `CC(=O)c1ccc(C(C)=O)cc1`, the Potency entry was “inactive”.

Take `CC(C)(c1cc(Br)c(OCC(Br)CBr)c(Br)c1)c1cc(Br)c(OCC(Br)CBr)c(Br)c1` (stereo unspecified): the Potency result was “inactive”.

With `Clc1sc(Cl)c(Cl)c1Cl`, the Potency entry was “inactive”.

On to `Cc1cc(-c2ccc(N=Nc3cc(S(=O)(=O)O)c4ccccc4c3N)c(C)c2)ccc1N=Nc1cc(S(=O)(=O)O)c2ccccc2c1N`, for which the Potency entry is “inactive”.

Regarding `Cc1ccc(C)cc1`, the Potency entry was “inactive”.

`Cc1ccc(-c2ccccc2)cc1`: the Potency result is “inactive”.

For `Cc1ccc(C(C)C)cc2c(C)ccc1-2`, the Potency result is “inactive”.

As to `CCC(=O)C(=O)CC`, the Potency entry is “inactive”.

For `Cc1cccc2cccnc12`, the Potency entry was “inactive”.

Regarding `Cc1c(F)c(N2CCNC(C)C2)cc2c1c(=O)c(C(=O)O)cn2C1CC1` (stereo unspecified), the Potency result is “inactive”.

As for `Nc1nc(-c2ccccc2)cs1`, the Potency entry is “inactive”.

For `CC(C)OC(=O)C(O)(CC(=O)O)CC(=O)O`, the Potency result was “inactive”.

For `CCCCCCCC`, the Potency result is “inactive”.

As to `COc1cc(C)ccc1O`, the Potency entry is “inactive”.

As for `OC[C@H]1O[C@H](O[C@H]2O[C@H](CO)[C@@H](O)[C@H](O)[C@H]2O)[C@H](O)[C@@H](O)[C@@H]1O`, the Potency result is “inactive”.

For the compound `Cc1c(C)c2c(c(C)c1OC(=O)c1cccnc1)CC[C@@](C)(CCC[C@H](C)CCC[C@H](C)CCCC(C)C)O2`, the Potency entry was “inactive”.
